Laboratory results as given in PubChem BioAssay AID624330 (Southern Research Specialized Biocontainment Screening …, 2012).
Among all 340,000 compounds or so, about 2,100 (0.62%) were called active.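 Rule for the calls: active = first-screen hits whose inhibition reached a set limit at any dose in the follow-up dose series; inconclusive = inhibition above the set first-screen limit but never retested; inactive = the rest.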 The list is a sample of the results. Measured potencies and affinities stand elsewhere.

Target: Rac GTPase-activating protein 1 (Homo sapiens) (UniProt Q9H0H5)
Sequence (Q9H0H5 whole entry, looked up): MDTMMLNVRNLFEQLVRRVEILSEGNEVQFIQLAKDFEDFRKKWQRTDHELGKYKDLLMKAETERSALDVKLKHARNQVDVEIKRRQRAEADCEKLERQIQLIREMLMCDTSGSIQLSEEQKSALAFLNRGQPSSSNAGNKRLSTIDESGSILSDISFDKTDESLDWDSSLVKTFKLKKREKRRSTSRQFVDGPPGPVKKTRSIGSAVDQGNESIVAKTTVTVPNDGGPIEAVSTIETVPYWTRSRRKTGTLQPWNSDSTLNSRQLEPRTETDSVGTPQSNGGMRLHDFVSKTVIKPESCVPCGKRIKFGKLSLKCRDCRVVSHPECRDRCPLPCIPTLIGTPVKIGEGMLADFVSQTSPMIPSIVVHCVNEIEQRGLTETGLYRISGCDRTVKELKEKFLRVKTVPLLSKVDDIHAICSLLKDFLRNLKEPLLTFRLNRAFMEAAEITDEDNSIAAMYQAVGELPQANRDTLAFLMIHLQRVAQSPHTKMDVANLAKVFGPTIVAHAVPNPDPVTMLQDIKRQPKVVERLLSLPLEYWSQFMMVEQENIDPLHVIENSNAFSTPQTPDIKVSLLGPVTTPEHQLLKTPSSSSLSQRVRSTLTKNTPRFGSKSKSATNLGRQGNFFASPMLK
Assay: blockers of MgcRacGAP-driven Rac1 GTP hydrolysis – biochemical, ADP Hunter fluorescence, primary and confirmatory, confirmation (AID 624330);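 note: fluorescence reports GDP produced by GAP-driven GTP hydrolysis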
Conditions: MgcRacGAP-stimulated Rac1 GTP hydrolysis, at 30 µM, hits give high values, GST-tagged Rac1 F28L mutant substrate

inhibition, inactive:
Cn1c(SCC(=O)NCc2cccs2)nnc1-c1ccncc1 5.96%
O=C(NCc1cc(C(F)(F)F)ccc1Cl)c1cccc2c1C(=O)c1ccc(N3CCCCC3)cc1S2(=O)=O 5.32%
COC(=O)C1CC2=C(CCCC2=O)NC1=O (configuration not stated) 5.59%
COc1ccc(O)c(-c2cc(-c3cccc(Br)c3)n[nH]2)c1 10.7%
COc1ccc(NC(=O)C2CCN(C(=O)Cc3ccccc3)CC2)c(OC)c1 8.8%
C/C(=N\NS(C)(=O)=O)c1ccc(C)cc1 5.59%
Cc1cccc(C(=O)Nc2ccc(C(=O)N/N=C/c3ccco3)cc2)c1 1.6%
CN(Cc1ccc(Cl)cc1Cl)C(=O)C1CSC2(C)CCC(=O)N12 (configuration not stated) 7.87%
O=S(=O)(/N=C(/Nc1nccs1)c1ccc(F)cc1)c1ccccc1 -7.34%
Cc1cccc(C)c1OCCCN1CCOCC1 9.47%
COc1cccc(OC)c1OCCCCN1CCCCC1 19.4%
COc1cccc(OC)c1OCCN1CCCC1 -3.59%
COc1cccc(OC)c1OCCCCCCN1CCN(C)CC1 4.56%
O=[N+]([O-])c1ccc(/C=N\N2CCN(Cc3ccccc3Cl)CC2)cc1 10%
CC(=O)N1c2ccc(S(=O)(=O)NCCC(=O)NC3CCC(C)CC3)cc2CC1C (configuration not stated) 6.14%
O=C(CSCC(=O)OCC(=O)c1ccc(Br)cc1)Nc1ccc(Br)cc1 2.71%
C=CCn1c(C)cc(C(=O)COC(=O)CCc2cc(OC)c(OC)c(OC)c2)c1C 1.52%
COc1ccccc1NS(=O)(=O)c1ccc(C(=O)NCC(c2ccco2)N2CCCCC2)cc1 (configuration not stated) -5.8%
Cc1ccc(C(C)C)c(OCCCN(C)Cc2ccccc2)c1 13%
Cc1cc(C)c(OCCN(C)Cc2ccccc2)c(Br)c1 9.5%
Cc1cc(C)c(C)c(OCCCCN(C)Cc2ccccc2)c1 26.2%
Cc1ccc(Cl)c(OCCCCN(C)Cc2ccccc2)c1 26.2%
COc1ccc(-c2c[n+]3c4n2CCCCC4=C(c2ccccc2)C3)cc1 8.53%
CCOC(=O)C1CCN(C(=O)CN2C(=O)c3cccnc3Oc3ccccc32)CC1 6.53%
COc1ccc(NC(=O)CCNS(=O)(=O)c2ccc3c(c2)CC(C)N3C(=O)C2CC2)cc1 (configuration not stated) 8.6%
COc1ccc(-c2cc(C(=O)N(C)Cc3ccc(F)cc3)c3ccccc3n2)cc1OC 9.06%
CCSc1nnc([C@H](Cc2c[nH]c3ccccc23)NC(=O)OC(C)(C)C)o1 5.34%
COc1ccc(NC(=O)CCC(=O)c2cccs2)cc1Cl 1.13%
Cc1ccc(NCCC(=O)c2cccs2)cc1Cl -0.47%
O=C1CCNc2c(Cl)cc(Cl)cc21 -0.57%
Cc1ccc(OC(=O)C(F)(F)F)c2c1NCCC2 22.1%
COCc1[nH][nH]c(=O)c1C=Nc1ccc(Cl)cc1 8.52%
Cc1ccc(N(CC(=O)Nc2ccccc2-c2ccccc2)S(=O)(=O)c2ccccc2)cc1 1.42%
COc1ccc(O)c(/C=N/N=C2/C(=O)Nc3ccccc32)c1 10.2%
O=C1Nc2ccccc2/C1=N/N=C/c1cccc(O)c1 -0.92%
C#CCOCCOCCOCCNc1nc(N2CCN(C(=O)[C@H](Cc3ccc(O)cc3)n3cc([C@@H](N)C(C)CC)nn3)CC2)nc(N2CCN(C(=O)[C@H](Cc3cc4ccccc4[nH]3)n3cc([C@@H](N)C(C)CC)nn3)CC2)n1 (some centres not stated) 7.82%
O=C(c1ccccc1)c1ccc2nc(-c3ccco3)c(-c3ccco3)nc2c1 25.8%
O=C(Nc1ccccc1)c1ccc2nc(-c3ccco3)c(-c3ccco3)nc2c1 14.3%
CCc1cccc(C)c1NC(=O)c1cccc(N(C)C)c1 23.8%
CCCCCCCCC1=NCCc2c1[nH]c1ccccc21 12.8%
Cc1cc(=O)[nH]c2cc(O)ccc12 5.17%
CCOCCc1nnc(NC(=O)Cc2c(F)cccc2Cl)s1 -4.41%
NC(=O)c1ncn([C@@H]2O[C@H](CNCc3ccccc3OCc3ccc(Cl)cc3Cl)[C@@H](O)[C@H]2O)n1 -6.96%
O=C(NCc1cccs1)Nc1ccc2c(c1)OCO2 -0.17%
O=C(O)CCNc1ccc2c(c1)OCCO2 19.4%
Cc1ccc(Nc2nc(N)c([N+](=O)[O-])c(NCc3ccco3)n2)cc1C 2.81%
O=C(NCc1cccs1)c1ccc2c(c1)OCCO2 -0.21%
CCOc1ccc(Br)cc1CNc1ccc2c(c1)OCCO2 24.3%
O=C(Cc1ccccc1[N+](=O)[O-])Nc1ccc2c(c1)OCCO2 2.24%
COc1ccc(C(=O)CCNc2ccc3c(c2)OCCO3)cc1 38.5%
Cc1ccc(S(=O)(=O)NCc2ccco2)cc1C 0.0567%
CCCn1c(=O)[nH]c(=O)c2c1nc(-c1ccc3c(c1)OCCO3)n2CCN1CCOCC1 10.3%
O=S(=O)(c1ccccc1)N(Cc1ccccn1)Cc1ccccn1 3.72%
C/C=C(\C)C(=O)OC(C)(C)[C@H]1Cc2cc3ccc(=O)oc3cc2O1 7.55%
CCC(c1nnc(SCC(=O)Nc2cc(Cl)ccc2C#N)n1C1CCCCC1)N(C)C (configuration not stated) 5.01%
CCc1ccc(-c2cc(C(=O)O)c3ccccc3n2)s1 -3.07%
CCCN(CCC)CCCNC(=O)c1cc2c(=O)[nH]c3ccccc3c2s1 23.4%
O=C(Cc1ccc(Cl)cc1)SCc1ccccc1 4.82%
O=C(NNC(=O)c1cc([N+](=O)[O-])ccc1Cl)c1cccnc1 3.49%
O=c1[nH]c2ccc(S(=O)(=O)Nc3ccc(Br)cc3)cc2[nH]1 0.44%
Cc1cccc(NCc2ccccc2O)c1 13.2%
Cc1ccc(NCc2ccccc2O)cc1 19.1%
Cc1ccc(NCCC#N)cc1C -10%
Cc1ccc(NCC(O)C(O)C(O)CO)cc1C (configuration not stated) 9.4%
COc1ccc(C(CCc2ccc(C)o2)NC(=O)Nc2ccc(OC)cc2OC)cc1 (configuration not stated) 0.8%
C/C=C(\C)C(=O)NCCN1C2=NC[C@@H](Cc3ccccc3)N2C[C@@H]1Cc1ccc(OC)cc1 5.16%
Cc1ccc(O)c(/C=N/NC(=O)Cc2ccc(Cl)cc2)c1 -8.7%
COC(=O)C1=C(C)N(Cc2ccccc2)C(=O)N[C@H]1CCc1ccccc1 8.96%
COc1ccccc1/C=C1\SC(N2CCC(C)CC2)=NC1=O 8.78%
COc1cccc(/C=C2\SC(N3CCCC(C)C3)=NC2=O)c1OC (configuration not stated) 10.3%
CCOC(=O)C1CCCN(C2=NC(=O)/C(=C/c3ccc(OC)c(OC)c3)S2)C1 (configuration not stated) 7.19%
COc1ccc(OC)c(/C=C2\SC(N3CCCC(C)C3)=NC2=O)c1 (configuration not stated) 2.99%
CC1CCN(C2=NC(=O)/C(=C/c3cccc(O)c3)S2)CC1 3.71%
CCOC(=O)C1CCCN(C2=NC(=O)/C(=C/c3ccc(OC)cc3)S2)C1 (configuration not stated) 8.26%
CCOC(=O)C1CCN(C2=NC(=O)/C(=C/c3ccc(Cl)cc3)S2)CC1 7.83%
CCOC(=O)C1CCN(C2=NC(=O)/C(=C/c3ccc(OC)c(OC)c3)S2)CC1 12.3%
CSCCC(=O)N1C(C)CCCC1C(=O)O (configuration not stated) 8.45%
COc1ccccc1-n1c(C)cc(/C=C2\C(=N)N3N=C(CC(=O)N4CCOCC4)SC3=NC2=O)c1C 13.5%
CCCN(CC(=O)Nc1ccccc1C)C(=O)Cc1cccs1 9.22%
COC(=O)C1=C(CS(=O)(=O)c2ccc(Cl)cc2)NC(=O)NC1c1ccc(O)c(OC)c1 (configuration not stated) 0.39%
CC(C)(C)NC(=S)NNC(=O)c1ccc2ncccc2c1 4.55%
O=C(NN=C1CCC(=NNC(=O)c2ccccn2)CC1)c1ccccn1 10.4%
CCOC(=O)C1CCCN(C2=NC(=O)/C(=C/c3ccc(N(C)C)cc3)S2)C1 (configuration not stated) 3.86%
CCOc1ccc(/C=C2\SC(N3CCCCC3)=NC2=O)cc1 10.3%
Cc1ccsc1/C=N/NC(=O)C(O)c1ccccc1 (configuration not stated) 8.51%
S=C(NCc1ccco1)Nc1ccccc1 3.49%
CCN(CC)S(=O)(=O)c1cccc(NC(=O)COC(=O)c2n[nH]c(=O)c3ccccc23)c1 4.21%
COc1cccc(CNC2CCCCCCC2)c1OC 20.3%
COc1cccc(CNc2ccc(F)c(Cl)c2)c1OC 6.64%
COc1cccc(OC)c1C(=O)Nc1ccc(N2CCCC2)cc1 19%
COc1cc(CNc2ccc(N3CCCC3)cc2)ccc1OCc1ccccc1F 19.3%
COc1cccc(CNc2ccc(S(N)(=O)=O)cc2)c1OC -0.0267%
COc1ccccc1C(=O)Nc1ccc(N2CCCCC2)cc1 16.2%
COc1ccc(CC(=O)Nc2cc(Cl)ccc2C(=O)O)cc1 11%
O=C(CSc1nc2cc(Cl)ccc2s1)c1ccco1 9.01%
COc1ccc(N2CCN(C(=O)c3ccccc3N(C)S(=O)(=O)c3ccc(C)cc3)CC2)cc1 30.1%
O=C(O)c1cnc(-c2ccccc2)nc1Oc1ccccc1 4.36%
